# Bioassay records: PubChem, National Center for Advancing Translational Sciences (NCATS)
# D1 agonist: activates the human D1 dopamine receptor; HEK293 T-REx D1 cells, calcium flux, agonist mode; activation, % at 2 µM; 360,000 compounds, 1% hits; further: 0% is about no effect
# Target sequence (P21728 whole entry, looked up): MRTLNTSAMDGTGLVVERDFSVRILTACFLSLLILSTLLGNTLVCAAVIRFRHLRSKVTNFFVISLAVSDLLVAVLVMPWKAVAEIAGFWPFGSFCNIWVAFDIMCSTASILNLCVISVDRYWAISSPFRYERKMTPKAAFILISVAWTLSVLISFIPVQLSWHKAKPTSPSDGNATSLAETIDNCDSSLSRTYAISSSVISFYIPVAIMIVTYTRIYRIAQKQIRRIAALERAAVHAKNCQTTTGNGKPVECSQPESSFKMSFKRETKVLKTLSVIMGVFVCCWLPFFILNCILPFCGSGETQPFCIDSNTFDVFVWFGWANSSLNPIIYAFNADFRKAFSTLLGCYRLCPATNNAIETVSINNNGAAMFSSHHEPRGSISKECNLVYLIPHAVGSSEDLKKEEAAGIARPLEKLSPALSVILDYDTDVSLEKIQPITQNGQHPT
#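 Inducible HEK293 T-REx D1 cells, force-coupled to calcium signalling, were plated at 4000 cells/well with tetracycline and held overnight at 30 C. After no-wash calcium dye loading, compound-evoked calcium rise over 180 s flagged agonists.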
# TRHR ag: agonists of human TRH receptor; AID 493084; TRHR cells, calcium flux fluo-8, FDSS agonist mode; 360,000 compounds, 0.18% hits; activation, % at 2 µM; further: 0% is about no effect
#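 In this calcium-flux screen, cells bearing human TRHR are dye-loaded with fluo-8, baselined for 10 cycles, then exposed to library compounds; positive kinetic calcium responses during the agonist phase mark hits, with TRH as control.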
# D1 antag: antagonists of human D1 dopamine receptor; 360,000 compounds, 3.2% hits; HEK293 TREx D1 cells, calcium flux, dopamine EC80; active compounds read low; activity change, negative = inhibition, % at 10 µM; in the data active means activity change below about -30%; further: on the % scale 0 is the no-effect control and ±100 the full control effect
#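 Compound effects on dopamine-evoked calcium signalling were measured in tetracycline-induced HEK293 Trex D1 cells. Dopamine at EC80 followed a 180 s compound pre-read, and fluorescence was tracked kinetically for 180 s more.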
# D1 potentiator: human D1 dopamine receptor positive modulation; AID 504651; HEK293 TREx D1 cells, calcium flux, dopamine EC20 potentiation; P21728; potentiation, % at 10 µM; 360,000 compounds, 0.036% hits; in the data active means potentiation above about 30%; further: 0% is about no effect
# TRHR PAM: allosterically enhances the human TRH receptor. P34981. enhancement, % at 2 µM. 360,000 compounds, 0.66% hits. AID 493056. TRHR cells, fluo-8 calcium fluorescence, EC20 TRH enhancement; in the data active means enhancement above about 30%; further: 0% is about no effect
#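 TRHR-expressing cells loaded with fluo-8 calcium dye were read kinetically (ex 480/em 530) during compound addition, then stimulated with an EC20 of TRH (10 nM final). Enhancement of the Gq-mediated intracellular calcium response was scored.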
# * hit, by the source's call; . = no result shown; ! = repeats disagree. A selection: hits, their analogues and other compounds. The true share with any hit is near 4.6%. Unless noted, no stated cut-off is given here; in the data, active means activation above about 30%; inactive means the rest.
SMILES,D1 agonist,TRHR ag,D1 antag,D1 potentiator,TRHR PAM
CC(Oc1ccccc1)C(=O)Nc1cccc(-c2nc3ccccc3[nH]2)c1 (centres undefined),13.9,0.4,-40.3*,-8.8,3.1
COc1ccccc1NC(=O)CN1CCC(n2nnc3cc(F)ccc32)CC1,0.6,-0.9,-46.2*,-8.6,-2.5
Cc1onc(-c2ccccc2Cl)c1C(=O)NCc1nc(-c2ccc(C(F)(F)F)cc2)no1,8.8,1.5,-37.5*,1.0,-13.7
O=C(Nc1cccc(F)c1)c1ccccc1,0.8,1.3,-1.7,-8.1,4.0
CN(C)CCNC(=O)c1ccc2c(c1)NC(=O)c1ccccc1S2,6.6,-1.0,14.3,0.1,8.8
CCOc1ccccc1CNC(=O)C1CCN(S(=O)(=O)c2c(C)noc2/C=C/c2ccccc2F)CC1,2.2,0.8,-2.7,1.2,2.3
CCOC(=O)c1ccc(NC(=O)c2cnc3c(-c4ccc(F)cc4)c(C)nn3c2C)cc1,4.0,0.8,-39.7*,-5.0,-4.8
CCOC(=O)Cn1c(=N)n(CCOc2ccc3ccccc3c2)c2ccccc21,32.3*,1.1,5.2,-10.0,1.9
Cc1nc2ccc(NC(=O)c3cccc(S(=O)(=O)N(C)c4ccccc4)c3)cc2s1,13.5,0.5,-1.8,-6.8,3.9
Cc1cccc(N2CCCn3c2nc2c3c(=O)n(CC(=O)OCc3ccccc3)c(=O)n2C)c1,0.9,-0.3,-55.1*,-14.2,-2.3
CC1CC(C)CN(CCCNC(=O)c2nn(C)c3c2CS(=O)(=O)c2ccccc2-3)C1 (centres undefined),-0.5,0.4,-42.1*,0.3,4.4
CCc1ccc(NC(=O)CSc2nc3c(sc4ccccc43)c(=O)n2CCCOC(C)C)cc1,3.9,0.0,-35.4*,-3.0,4.7
O=C(NCCCN1CCN(c2ccccc2)CC1)C1CCCN(c2ncnc3c2nc2n3CCCCC2)C1 (centres undefined),0.7,-0.4,-30.4*,-18.7,1.7
COCc1cc(C)nc(OCC(=O)N/N=C/c2ccccc2)c1C#N,9.1,-1.8,-5.0,-1.1,2.4
COc1ccc(N(CC(=O)NCc2ccccc2Cl)S(=O)(=O)c2c(C)nn(C)c2C)cc1,-0.6,0.2,-4.3,-0.1,6.6
Cc1cc(NC(=O)Nc2cc(Cl)ccc2C)no1,35.5*,2.3,-10.2,0.1,4.6
CCSc1nnc(NC(=O)c2c(-c3ccccc3Cl)noc2C)s1,1.2,-0.3,-6.3,-2.3,-9.4
Oc1ccccc1OCc1nc2ccccc2s1,-0.7,-0.7,-31.1*,-6.0,-8.2
O=C(NCc1ccccc1Cl)c1ccc(CSCc2cccc(F)c2)o1,17.9,0.5,-11.2,-5.7,1.4
Cc1ccc(CNC(=O)c2c(-c3ccc(Br)cc3)noc2C)o1,-0.1,0.4,2.5,2.9,-0.1
OCC1(CCc2ccccc2)CCN(Cc2cc(F)ccc2-n2cccn2)CC1,1.4,-0.3,-31.5*,-6.2,-8.2
O=[N+]([O-])c1cc(S(=O)(=O)NC2=NCCCCC2)ccc1NCC1CCCCC1,6.0,-0.7,-33.5*,0.1,-3.5
Cc1ccc(N(CC(=O)NCCc2ccccc2C)S(=O)(=O)N(C)C)cc1,-2.0,-0.6,-12.4,-1.5,1.3
COc1ccc(CN2C(=O)N(c3ccc(OC)cc3)C(=O)C2CC(=O)Nc2ccccc2)cc1 (centres undefined),1.8,0.4,-2.5,-1.4,4.8
Cc1ccc(NC(=O)COC(=O)Cc2c[nH]c3ccccc23)cc1F,9.2,0.1,-20.3,-2.6,7.7
SMILES,D1 agonist,TRHR ag,D1 antag,D1 potentiator,TRHR PAM
CC(=O)c1cccc(-n2c(=O)c3c4c(sc3n(Cc3ccccc3Cl)c2=O)CN(C(C)=O)CC4)c1,0.5,-0.2,-10.7,3.0,1.0
COc1ccc(CCn2c(C3CCCCC3)nc3c(c(=O)c4ccccc4n3C)c2=O)cc1,126.5*,5.9,-39.3*,-2.4,10.4
CCOC(=O)C1CCC(CN(Cc2c(Cl)cccc2Cl)S(=O)(=O)c2ccc(Cl)cc2)CC1 (centres undefined),5.3,0.7,10.8,-2.0,2.4
CCCCNc1nc(-c2ccccc2)nc(-n2ccnc2)n1,0.8,-1.8,-38.0*,-7.3,-3.1
CCCCOc1ccc(C(=O)NCCS(=O)(=O)N2CCN(c3ccccc3OC)CC2)cc1,3.0,-0.9,-64.6*,-1.6,-2.5
Cc1ccnc2nc(C(=O)OCCOc3ccc(F)cc3)nn12,3.2,-3.0,-14.3,0.4,5.2
CCc1ccc(Nc2ccc(C(=O)O)cc2[N+](=O)[O-])cc1,0.9,0.5,-3.0,-0.2,-1.7
NS(=O)(=O)c1ccc(NC(=O)c2ccc(-c3ccccc3)cc2)cc1,5.5,0.5,10.0,12.2,-3.1
COc1ccc(Cl)cc1NC(=O)NCC1CCN(Cc2cc(C)ccc2C)CC1,29.7,1.3,-31.3*,-9.4,1.1
COc1ccccc1N(C)S(=O)(=O)c1ccc(C(=O)Nc2ncc(C)s2)cc1,3.3,0.9,-1.5,-2.9,2.6
Cc1ccsc1CCN1C(=O)N(c2ccc(F)cc2)C(=O)C1CC(=O)Nc1ccccc1 (centres undefined),3.7,0.3,-30.5*,-4.3,-8.3
COc1ccc(OC)c(NC(=O)c2nnn(Cc3ccccc3C)c2N)c1,1.8,-1.2,-52.0*,2.9,1.5
CCCn1c(=O)c(C(=O)NNC(=O)Cc2ccccc2)c(O)c2ccccc21,5.6,-0.2,-4.9,-5.7,33.2*
CN(CC(=O)Nc1ccc(N2CCOCC2)cc1)C(=O)CCCOc1ccc(Cl)cc1Cl,4.0,-0.2,-5.9,-6.3,40.4*
COc1cc(OC)c(OC)cc1CNC1CCCCCC1,4.7,-1.9,20.8,-4.8,-0.6
Cc1cc2ccccc2c(=O)n1CC(=O)NCC(=O)N1CCN(c2cccc(Cl)c2)CC1,0.6,-0.7,-5.9,1.6,1.7
Cc1ccc(NC(=O)COc2ccc(C(=O)c3ccccc3)cc2)c(O)c1,11.4,-0.5,-30.4*,-10.1,-5.5
Cc1ccc(-n2nc(C(=O)N3CCN(c4cc(Cl)ccc4C)CC3)c(=O)n(C)c2=O)cc1,13.1,0.8,2.2,-3.4,-4.9
CN(CCCNC(=O)c1cc2c(=O)n(C)c3ccccc3c2s1)Cc1ccccc1,0.5,-0.7,-12.5,-1.4,-0.2
N#CCSc1nc2c(cc1C#N)CCCC2,3.8,-1.4,-31.8*,-3.8,-1.5
Cc1cc(C)n(-c2nc(NCCN(C)C)c3c4c(sc3n2)CCCC4)n1,32.8*,-0.7,6.8,-3.6,2.7
Cc1cc(/C=N/NC(=O)COc2cccc3cccnc23)c(C)n1-c1ccc(O)cc1,-0.3,1.0,-15.2,4.8,5.0
CCSc1nnc2n(N)c(=O)c3ccccc3n12,2.4,0.1,-85.4*,-9.3,-5.3
Cc1cccc(Oc2nc3c(c(=O)n(C)c(=O)n3C)n2Cc2ccccc2)c1C,0.5,-1.2,-5.4,-0.8,1.4
COC(=O)c1ccc(N2CCCCC2)c(NS(=O)(=O)c2ccc(C)cc2)c1,0.9,0.4,14.1,-2.4,13.4
